Sampled rows, rich in hits. Any-hit rate of the full collection: about 19%.
TDP1 cell noCPT – qHTS for Inhibitors of human tyrosyl-DNA phosphodiesterase 1 (TDP1): qHTS in cells in absence of CPT. 15% of 420,000 active. Potency, µM (highest dose often 46.2 µM), inactives show at the top dose activity change, negative = growth inhibition, usual class: inhibitors. DT40 Tdp1-/- hTDP1 cells, no CPT, ATP luminescence, 48 h; note: potency is the fitted concentration of half-maximal effect; nearly all actives have a fitted effect of over 55% in size
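A cellular qHTS used chicken DT40 cells lacking endogenous Tdp1 but carrying stably transfected human TDP1. Compounds were applied without camptothecin, and cell growth kinetics were judged by ATP-dependent luminescence after ≥48 hr.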
ELG1 DNA repair – inhibitors of ELG1-dependent DNA repair in HEK293T cells. 2.3% of 330,000 active. Potency, µM (top dose mostly 46.1 µM), for the others: at the highest dose activity change, negative = inhibition, most hits filed as inhibitors. AID 504467. HEK293T ELG1-luciferase reporter, luminescence, 16 h; DNA damage induced by 5-fluorouridine; note: potency is the fitted concentration of half-maximal effect; nearly all actives have a fitted effect of over 55% in size
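Overnight (16 hr) co-exposure of 2,000 cells/well to 5-fluorouridine and compound at 37 °C preceded detection. Luciferase was quantified via ONE-Glo luminescence; loss of signal denotes inhibition.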
HT1080NT lethal – kills 2HG-producing HT-1080-NT fibrosarcoma cells; HT-1080-NT fibrosarcoma viability, CellTiter-Glo ATP luminescence, 48 h; Potency, µM (series often up to 46.1 µM), inactives show at the top dose activity, negative = less viability, hits mostly cytotoxic; 1.6% of 360,000 active;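 note: NT is the 2HG producing partner of a matched IDH1 knockdown line; potency is the fitted concentration of half-maximal effect; 0% = DMSO-treated cells and -100% = media-only wells without cells; nearly all actives have a fitted effect of over 55% in size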
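Fibrosarcoma NT cells, 750 per well in 5% FBS RPMI, were exposed to compound for 48 hours. Viability: CellTiter-Glo luminescence.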
IL1B secr inh – blocks inflammasome-driven IL-1 beta release | THP-1 LPS/ATP IL-1B secretion, AlphaLISA, 16 h; hits give low values | activity change, % at 57.5 µM | 4.7% of 360,000 active | AID 743279; in the data active = activity change below about -50%; inconclusive = mostly about -30% to -49%
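THP-1 cells pretreated 1 hr with compounds (up to 57.5 uM final), then stimulated with LPS (250 ng/mL final) plus ATP (1.25 mM final); secreted IL-1B measured by AlphaLISA after 16 hr, decreased signal indicating inhibition.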
HT1080 IDH1KD tx – HT-1080 IDH1 knockdown cell toxicity (counter line) | HT-1080 IDH1 knockdown viability, ATP luminescence, 48 h | Potency, µM (highest dose often 46.1 µM), for inactives: at the top dose activity, negative = toxicity, most hits filed as cytotoxic | AID 686971 | 2% of 360,000 active;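 note: potency is the fitted concentration of half-maximal effect; 0% = DMSO wells and -100% = cell-free medium wells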
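After a 2 h attachment period, IDH1KD HT-1080 cells took pin-transferred compound for 48 h at 37 °C; ATP-based luminescence after 10 min room-temperature reagent incubation reported viability.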
TDP1 cell CPT – growth inhibition of DT40 Tdp1-/-;hTDP1 cells with camptothecin (screen for TDP1 inhibitors). 12% of 420,000 active. Potency, µM (titrated, usually from 46.2 µM), without a hit: at the top dose activity change, negative = growth inhibition, usual class: inhibitors. chicken DT40 Tdp1-/-;hTDP1 cells + 20 nM CPT, ATP luminescence, 48 h; note: potency is the fitted concentration of half-maximal effect; nearly all actives have a fitted effect of over 55% in size
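Chicken DT40 Tdp1-/- cells complemented with human TDP1, 400 cells/well, exposed to compounds plus 20 nM camptothecin for at least 48 h at 37 C; viability read as ATP content by CellTiter-Glo luminescence.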
The depositor's hits bear a star; ? = inconclusive; . = no result shown; [ ] = remark or other dose. Unless noted, calls come from the whole dose curve; as a rule, active = well fitted curve in the direction sought with a large enough effect; inconclusive = small, poorly fitted or top-dose-only effect, or another doubt; inactive = no such curve, though single readings can be large; an effect the other way counts as inactive or inconclusive. Unless noted, % is set by controls: 0 for no effect and ±100 for the full control effect.

SMILES	TDP1 cell noCPT	ELG1 DNA repair	HT1080NT lethal	IL1B secr inh	HT1080 IDH1KD tx	TDP1 cell CPT
Cc1ccc(CC(=O)NCC(c2ccco2)N(C)C)cc1C (stereo not drawn)	9.1%	8.7%	-8.0%	51.5	14.3%	11.4%
Cc1cccc(-c2nn(-c3ccccc3)cc2C(=O)N(C)CC(=O)Nc2ccc(N3CCOCC3)cc2)c1	-28.6%	11.6µM*	-1.9%	6.6	1.7%	-22.6%
CC1(C(=O)NS(=O)(=O)c2cccc(C#N)c2)CCN1C(=O)c1cccc2ccccc12 (stereo not drawn)	-6.5%	.	22.8%	-4.5	24.9%	-11.4%
CCC1(CC)Cc2ccccc2-c2nc(-c3ccccc3)oc(=O)c21	16.4µM*	1.3%	5.4%	6.3	-1.6%	?
CN(C)S(=O)(=O)c1cccc(N=C2NN=C(c3ccccc3)CS2)c1	7.31µM*	?	?	-57.4*	?	18.4µM*
NC(=O)c1ncn([C@@H]2O[C@H](CNCc3cccn3-c3ccncc3)[C@@H](O)[C@H]2O)n1	2.3%	.	-5.6%	14.3	-2.5%	19.3%
CCN1CCCC1CNC(=O)c1cc2c(-c3ccc(Cl)cc3)nn(C)c2s1 (stereo not drawn)	18.4µM*	-0.7%	25.9µM*	-84.8*	20.6µM*	18.4µM*
Cn1c(CNC(=O)c2ccc(Cl)cc2)nnc1SCC(=O)NC1CCCC1	-10.8%	3.8%	3.7%	-0.4	0.0%	2.7%
CC(C)(C)Cc1c(-c2ccco2)nc2ccc(Cl)cn12	-84.7%	.	15.4%	33.6	7.4%	25.9µM*
CC1=C(C(=O)N(C(C)C)C(C)C)CC(CC(=O)NC(c2ccccc2)c2ccccc2)C(=O)N1Cc1ccc(C(C)(C)C)cc1 (stereo not drawn)	?	.	?	-59.4*	?	?
c1cnc2c(OCc3nc4ccccc4[nH]3)cccc2c1	-8.3%	?	-5.9%	-5.9	-0.7%[9.24 µM]	-14.9%
Cc1ccccc1C(=O)NCCNC(=O)c1cnccn1	-25.8%	10.0%	17.2%	8.1	11.6%	5.4%
O=C(CCCc1ccccc1)Nc1ccc(Br)cc1F	?	?	1.1%	-11.3	-6.0%	14.6µM*
Cc1ccc2c(c1)c1c(n2CC(O)Cn2c(C)nc3ccccc32)CCCC1 (stereo not drawn)	?	5.5%	?	-10.6	?	23.1µM*
COc1cccc(-n2nnnc2SCC(=O)Nc2cccc(NC(C)=O)c2)c1	-19.1%	?	-8.2%	?	-21.4%	-19.0%
Cc1cccc(NC(=O)CSc2nnnn2-c2cccnc2)c1	-15.8%	?	-24.2%	12.4	4.6%[9.24 µM]	-24.6%
CCOC(=O)c1cc(-c2ccccc2)n(CCC(=O)NC2CCCCC2)c1C	13µM*	.	.	.	.	?
COc1ccc2cc(C(=O)NCc3ccco3)c(=O)oc2c1	-6.4%	?	-10.7%	-4.8	-10.6%	-20.4%
Cn1nc(C(=O)NNc2c(F)c(F)cc(F)c2F)c2ccccc2c1=O	1.46µM*	-16.4%	-1.6%	42.4	-3.3%	-15.9%
COc1cccc(NC(=O)CSCn2nnc3c(=O)[nH]c(Cc4ccc(F)cc4)nc32)c1	4.11µM*	.	.	.	.	-21.6%
CC1=NN(C(N)=S)C(=O)C1N=Nc1cccc(C)c1 (stereo not drawn)	5.8µM*	0.3%	6.6%	5.1	7.2%	3.26µM*
COCCCn1c(SCC(=O)NC2CCS(=O)(=O)C2)nnc1-c1ccc(Cl)cc1 (stereo not drawn)	-9.4%	1.5%	3.5%	3.2	11.5%	5.1%
COC(=O)[C@@H]1ON2OCC(C)=C3CCCC[C@@]32[C@H]1C(=O)OC	23.5%	.	9.7%	-9.6	-0.3%	21.8%
c1ccc2c(c1)NC1(CCCCC1)n1c-2nc2ccccc21	-16.5%	?	-20.7%	-0.1	?	-9.8%
COc1ccc(N(C)C(=O)c2oc(=O)c3ccccc3c2-c2ccccc2)c(OC)c1	?	-18.6%	-6.6%	-17.3	-7.2%	?
SMILES	TDP1 cell noCPT	ELG1 DNA repair	HT1080NT lethal	IL1B secr inh	HT1080 IDH1KD tx	TDP1 cell CPT
CN1CCN(NC(=S)Nc2ccc(OC(F)F)cc2)CC1	-20.4%	?	-6.2%	-5.3	-0.8%	11.6%
CC1(C)CC(C(CCN(Cc2ccccc2)C(=O)c2ccco2)c2ccc(F)cc2)CCO1 (stereo not drawn)	?	?	?	-52.2*	?	?
Cc1cccc(NC(=O)CSc2nc3ccc(NC(=O)COc4ccccc4F)cc3s2)c1	6.51µM*	.	.	.	.	16.4µM*
COc1ccc(CN(C)C(=O)C2CSC3(C)CCC(=O)N23)c(OC)c1 (stereo not drawn)	14.6µM*	.	-4.6%	0.0	-4.3%	11.6µM*
O=C(CSc1n[nH]c(-c2ccco2)n1)Nc1ccccc1	6.6%	12.8%	-8.2%	11.2	-8.9%	-13.2%
COc1ccc(C(CNC(=O)c2c(C)nn(Cc3ccc(C)cc3)c2Cl)N2CCOCC2)cc1 (stereo not drawn)	23.1µM*	20.6µM*	-4.2%	-81.5*	-5.2%	?
OC(CN1CCCCC1)Cn1c2ccccc2c2cc(Br)ccc21 (stereo not drawn)	16.4µM*	-4.9%	23.1µM*	-75.4*	?	16.4µM*
CCOc1ccc2oc(C(=O)N3CC(C)OC(C)C3)c(C)c2c1 (stereo not drawn)	-29.5%	9.1%	1.1%	28.6	-1.6%	?
CCn1nc(C)cc1C(=O)OCC(=O)c1ccc(Cl)cc1	-18.0%	-5.3%	-3.5%	6.0	-4.2%	-15.0%
COc1cc2c(cc1NC(=O)C(C)NCc1ccccc1)oc1ccccc12 (stereo not drawn)	16.4µM*	-26.6%	?	-5.5	?	?
Cc1ccc(-c2nnc(Nc3ccc4c(c3)OCO4)c3ccccc23)cc1S(=O)(=O)NCCO	16.4µM*	?	-5.7%	-9.3	-14.2%	?
O=C(O)CCc1nn2c3ccccc3n(CC(=O)c3cccs3)c2nc1=O	3.6%	4.6%	1.7%	11.9	2.2%	0.8%
O=c1[nH]c(SCCOc2cccc3ccccc23)nc2ccccc12	7.31µM*	-7.0%	?	19.5	6.8%	?
Cn1c(CSCc2ccccc2)nnc1SCC(=O)Nc1nccs1	-3.5%	?	-5.4%	26.2	-8.7%	-38.3%
CN1CCN(C(=S)Nc2cc(S(=O)(=O)N3CCOCC3)ccc2Cl)CC1	-16.3%	-11.2%	3.5%	-6.5	-2.6%	-3.4%
COc1ccc(N2CCN(CCCn3ccc(NC(=O)OCc4ccccc4)nc3=O)CC2)cc1	11.6µM*	.	-0.4%	-13.5	-3.9%	23.1µM*

Assay outcomes from PubChem.
